# Among all 360,000 compounds or so, about 6,000 (1.7%) were called active. Roughly 8% stayed inconclusive and do not appear here. The list comes from a sample in which actives are over-represented; it also holds similar structures and randomly drawn compounds. Unmarked numbers belong to inactive results. The call rests on the fitted dose curve; in most records, active means well fitted cell-killing curve with a large enough effect; inconclusive means small, poorly fitted or top-dose-only effect, or effect the other way; inactive means flat fitted curve, though single readings scatter.
# Test: qHTS for induction of synthetic lethality in tumor cells producing 2HG: qHTS for the HT-1080-NT fibrosarcoma cell line;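 further: NT is the 2HG producing partner of a matched IDH1 knockdown line; nearly all actives have a fitted effect of over 55% in size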;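 on activity, negative = less viability: 0% = DMSO-treated cells and -100% = media-only wells without cells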
# Details: HT-1080-NT fibrosarcoma viability, CellTiter-Glo ATP luminescence, 48 h; series mostly up to 46.1 µM; activity, negative = less viability: at the top concentration
# Outline: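 Read-out is CellTiter-Glo luminescence after 10 minutes at room temperature, following 48 hours' compound treatment of HT-1080-NT cells (750 cells/well, RPMI, 5% FBS, 37 degrees C).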
# Potency means the concentration at half of the fitted maximal effect.
Compound,Potency,"activity, negative = less viability [%]"
COc1ccc(C2=NOC(C(=O)NCc3ccco3)C2)cc1OC (stereo not given),6.31 µM (active),
Cc1ccc(Cc2c(-c3ccccc3)nc3ccc(Cl)cn23)cc1,,-0.274
CC[C@@H]1Cc2cc(O)ccc2C2=C1c1ccc(O)cc1C[C@H]2CC,18.4 µM (active),
CCCOC(=O)c1[nH]c2c(c1C)C(=O)CC(c1cccs1)C2 (stereo not given),1.3 µM (active),
Cc1ccc(CCC(=O)Nc2ncc(Cc3cc(Cl)ccc3Cl)s2)o1,1.16 µM (active),
COC(=O)C1(C(=O)OC)C/C=C\CN(S(=O)(=O)c2ccccc2[N+](=O)[O-])CCC1,,11.2
CCCCCCCN=C(C)c1ccccc1O,,19.4
c1ccc(CNCc2ccc(CNCc3ccccc3)cc2)cc1,,-20.6
O=C(NCc1ccccc1Cl)c1csc([C@@H]2O[C@H](CO)[C@@H](O)[C@H]2O)n1,,6.23
COc1ccc(N/N=C2/CCCCC2=O)cc1,1.26 µM (active),
Cn1c(NCc2cccnc2)nc2cc(-c3ccc(F)cc3)sc2c1=O,,3.48
COCOCCn1cc(CN2CCS(=O)(=O)N(Cc3ccc(-c4ccccc4)cc3)C(CC(C)C)C2=O)nn1 (stereo not given),,-10
C[C@H]1CN(c2ccc(Br)cc2)C(=O)[C@@H]1CC(=O)Nc1ccc(Br)cc1,,-0.873
COC(=O)Nc1nc2ccc(Sc3ccccc3)cc2[nH]1,1.16 µM (active),
CCc1nc2c(OCc3ccc(F)c(F)c3)cccn2c1N(C)C(=O)c1ccco1,,1.64
CCN1C(=O)[C@H]2[C@@H](c3ccc(C(F)(F)F)cc3)N[C@]3(CCCN(Cc4ccc(Br)cc4)C3=O)[C@H]2C1=O,,-8.24
CC1CCC2(CC1)NC(=O)N(CC(=O)NCc1ccco1)C2=O (stereo not given),,-3.13
COc1ccc(NC(=O)CN(C)C(=O)c2ccc(COc3ccccc3)o2)cc1,,6
COc1ccc(C(=O)OCC(=O)Nc2cc(C)on2)cc1F,,6.13
COC(=O)C[C@@H]1C=C[C@@H](NS(=O)(=O)c2cccc(OC)c2)[C@@H](CO)O1,,12.9

Compound,Potency,"activity, negative = less viability [%]"
CCC(C(=O)OCC(=O)Nc1ccc(C(=O)Nc2ccc(OC)cc2)cc1)c1ccccc1 (stereo not given),18.4 µM (active),
Cc1ccccc1C1=N/C(=C/c2cccnc2)C(=O)O1,,15.5
Cc1ccc(-c2nc3ccccn3c2Nc2ccc(F)cc2)o1,,1.52
Cc1ccc(O)c(CNc2nc3ccccc3[nH]2)c1,,-12.6
CC(=O)c1nn(-c2ccccc2)c(=Nc2ccccc2)cc1C,,12.8
C[C@H]1CN([C@@H](C)CO)C(=O)CCCn2cc(nn2)CO[C@@H]1CN(C)S(=O)(=O)c1cccs1,,3.92
COc1ccc(C(=O)NC2CC(C)(C)NC(C)(C)C2)cc1OC,,17
CCc1ccc2nc(N(CCCN(C)C)C(=O)c3ccc4c(c3)OCCO4)sc2c1,20.6 µM (active),
Clc1cccc(N=C2NN=C(c3ccc4c(c3)OCCO4)CS2)c1,10 µM (active),
CCNC(=O)c1cc2c(c(-c3cccc(-c4cncnc4)c3)n1)[C@H](CCO)N(C(C)=O)C2,,-4.1
NC(c1csc(NC(=O)Nc2cccc(C(F)(F)F)c2)n1)C1CCCCC1 (stereo not given),8.2 µM (active),
CSc1ccc(CN2CCC2(C)C(=O)NCc2ccccc2Br)cc1 (stereo not given),,-24.6
O=C(c1cccc([N+](=O)[O-])c1)N1CCN(Cc2ccccc2)CC1,,13.5
N#Cc1ccc(C(C(=O)NCc2ccccc2)n2c(=O)c(-c3ccco3)nc3ccccc32)cc1 (stereo not given),,-3.23
CCOc1ccc(NC(=O)CSc2nnc3c(n2)[nH]c2ccc(S(=O)(=O)N4CCOCC4)cc23)cc1,,7.72
C=CCOc1cccc(C2C(C(=O)c3ccc(C)o3)=C(O)C(=O)N2CCN2CCOCC2)c1 (stereo not given),,-5.15
CCOC(=O)c1c(NC(=S)SC)sc(C(=O)N2CCc3ccccc3C2)c1C,,-2.33
COc1ccc(-c2cc3c(c4c2ccn4C)C2CCC3C2)cn1 (stereo not given),,0.812
COc1ccc(CC(=O)NC2CCSc3ccccc32)cc1OC (stereo not given),,0
Oc1ccc(-c2nc3ccccc3nc2-c2ccc(O)cc2O)c(O)c1,,-11.5

Compound,Potency,"activity, negative = less viability [%]"
COc1ccc(-c2cc(C(=O)NCCCN3CCOCC3)no2)cc1,,12.7
O=C(NC(=S)NC1CCCCC1)c1ccc(Cl)cc1,,-10.4
CCCNC(=O)C[C@@H]1CC[C@@H]2[C@H](COC[C@H](O)CN2C(=O)c2cc(Cl)cc(Cl)c2)O1,,10.8
CN(c1ccccc1)S(=O)(=O)c1cc(C(=O)Nc2nc3ccccc3[nH]2)ccc1Cl,,-2.94
Cc1ccc(CNC(=O)CCNC(=O)Cn2ccc3ccccc3c2=O)cc1,,1.01
C=CCNc1cnn(-c2ccc(C)cc2)c(=O)c1Cl,,14.9
O=C(Nc1ccc(F)cc1)C(CCc1ccccc1)N1CCN(CC(=O)N2CCCC2)CC1 (stereo not given),,0.926
CC(=O)Nc1cnc(-c2ccc(O)cc2C)cn1,,11.8
Cc1ccc(S(=O)(=O)N[C@H](CO)C(C)C)cc1,,18.5
Cc1cc2nc(-c3ccc(F)cc3)c(Cc3ccsc3)n2c(C)c1Br,,-22.5
O=S1(=O)CC(N2CCN(c3ccccn3)CC2)CN1Cc1ccc(F)cc1 (stereo not given),,4.82
Cc1ccc(C(O)c2ncc(-c3ccccc3F)[nH]2)cc1F (stereo not given),,1.03
CCOC(=O)N1CCN(C(=O)C2CCN(S(=O)(=O)c3cc(Cl)ccc3OCC)CC2)CC1,,0
Cc1ccc([C@H]2C[C@H](O)[C@@H](n3cc(COC(=O)c4ccccc4)nn3)CN2C(=O)C2CCCCC2)cc1,,-17.4
Cc1cccc(-n2ncc3c(=O)[nH]c(SCC(=O)Nc4cc(C)on4)nc32)c1,,9.3
CCc1nnc(NC(=O)c2cc(S(=O)(=O)N3CCCCC3)ccc2C)s1,,4.89
O=C(NC1CCCCC1)C(c1cc2ccccc2o1)n1c(=O)c(-c2ccco2)nc2ccccc21 (stereo not given),,-11.5
COc1ccc(CCNC(=O)c2c(C)nn(-c3ccccc3)c2Cl)cc1,,-8.7
COC(=O)c1ccc(C2CC(=O)Nc3cc(OC)c(OC)cc32)cc1 (stereo not given),,1.74
COc1ccc(CC(N)c2csc(NC(=O)Nc3ccc(C(C)C)cc3)n2)cc1 (stereo not given),18.4 µM (active),
